{"source": "PubChem BioAssay (NCI)", "note": "Values joined by “and” are separate entries in the source; they are usually repeats but may differ in a detail not shown here. Equal entries are not always repeated. The panel holds about 83,000 compounds, 20% with a hit somewhere; the sample as a whole holds those more often.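 48-hour exposure, single concentration, 96-well plates; percent growth endpoint where 0 means no net growth. Active: below 10.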 A number with no mark means an inactive call. Active and inactive are the calls of the source.", "data": [{"test_system": "MDA-MB-468 breast", "test": "NCI-60 one-dose screen, 48 h (100 = growth as untreated, 0 = no growth, -100 = all killed)", "details": "10 µM unless noted", "values": [{"smiles": "C(=N\\Nc1ncnc2sc3c(c12)CCNC3)/c1cccc2ccccc12", "growth": "72.1%"}, {"smiles": "C=C1C(=O)O[C@H]2[C@H]1CC/C(COC(=O)/C=C\\C(=O)NCc1ccc(Cn3c(=O)sn(CCI)c3=O)cc1)=C\\CC[C@@]1(C)O[C@@H]21", "growth": "-36.2% (active)"}, {"smiles": "NS(=O)(=O)c1ccc(Nc2nc(O)c(/C=C3\\C=Nc4ccccc43)s2)cc1", "growth": "104%"}, {"smiles": "CN[C@@H]1C[C@H]2O[C@@](C)([C@@H]1OC)n1c3ccccc3c3c4c(c5c6ccccc6n2c5c31)C(=O)N[C@H]4O", "growth": "-56.3% (active)"}, {"smiles": "CCCCCCCCCCCCCCNCc1ccccc1", "growth": "-29.3% (active)"}, {"smiles": "O=C1CCc2c(sc3[nH]c(=S)n(-c4ccc(OC(F)(F)F)cc4)c(=O)c23)C1", "growth": "-4.6% (active)"}, {"smiles": "NC(=O)c1cccc(-n2ccc3cc(NC(=O)c4ccc(N5CCOCC5)c(C(F)(F)F)c4)ccc32)n1", "growth": "75.7%"}, {"smiles": "COc1cc2c(Nc3ccc(Cl)c(Cl)c3F)ncnc2cc1OCC1C[C@@H]2CN(C)C[C@@H]2C1", "note": "(stereo not given in full)", "growth": "-86.1% (active) and -71.9% (active)"}, {"smiles": "CC(CN(C)C)CN1c2ccccc2CCc2ccccc21", "note": "(stereo not given)", "growth": "41.7%"}, {"smiles": "COc1cccc(-c2nn(-c3ccccc3)cc2-c2ccnc(NCCCNS(=O)(=O)c3ccc(C(F)(F)F)cc3)c2)c1", "growth": "-9.51% (active)"}, {"smiles": "C#C[C@@]1(O)[C@@H](CO)O[C@@H](n2cc(-c3ccco3)c3c(N)ncnc32)[C@@H]1O", "growth": "49.5%"}, {"smiles": "COc1ccc(N(c2nc(-c3ccc([N+](=O)[O-])cc3)cs2)C(C)C)cc1", "growth": "20.4%"}, {"smiles": "COc1cccc(NCc2nnc(Nc3ccc(Cl)cc3)c3ccccc23)c1", "growth": "-21.9% (active)"}, {"smiles": "O=C(Cn1cc(CSc2nc3ccccc3o2)nn1)Nc1ccc(F)cc1F", "growth": "104%"}, {"smiles": "CNC1=C([N+](=O)[O-])C(c2ccccc2O)C(C#N)=C(c2cccs2)O1", "note": "(stereo not given)", "growth": "74.5%"}, {"smiles": "O=C(N=c1n(-c2ccccc2)nc2n1CCN2C1=NCCN1)c1ccc(Cl)cc1", "growth": "50.3%"}, {"smiles": "C/C(Cc1ccc(Cl)cc1)=C(\\c1ccc(O)cc1)c1ccc(Cl)cc1", "growth": "101%"}, {"smiles": "C#C[C@]1(O)CC[C@H]2[C@@H]3CC=C4c5sc(-c6ccc(OC)cc6)nc5CC[C@]4(C)[C@H]3CC[C@@]21C", "growth": "71.6%"}, {"smiles": "CCOC(=O)c1cc(C(=O)c2cc(OC)cc(OC)c2)n2ccccc12", "growth": "30.2%"}, {"smiles": "COC(=O)[C@]12CC[C@@H](C)[C@H](C)[C@@H]1C1=CC[C@@H]3[C@@]4(C)C[C@@H](OC(=O)/C=C/c5ccccc5)[C@H](O)[C@@](C)(CO)[C@@H]4[C@H](O)C[C@@]3(C)[C@]1(C)CC2", "growth": "-19.2% (active)"}, {"smiles": "Cc1cc(NCc2cc(Nc3ccnc4cc(Cl)ccc34)ccc2F)nc(Cl)n1", "growth": "-3.4% (active)"}, {"smiles": "c1cc(C2CCCCC2)ccc1-c1cnc2nonc2n1", "growth": "2.69% (active)"}, {"smiles": "O=C(NCCCNc1cc(-c2cn(-c3ccccc3)nc2-c2cccc(O)c2)ccn1)c1ccccc1", "growth": "-61% (active)"}, {"smiles": "Oc1c(Br)c(Br)c(O)c(Br)c1Br", "growth": "102%"}, {"smiles": "CC1(C)CC2=C3C=C[C@@H]4[C@@]5(C)CC[C@H](O)C(C)(C)[C@@H]5CC[C@@]4(C)[C@]3(C)CC[C@@]2(C(=O)O)CC1=O", "growth": "81.4%"}, {"smiles": "CCOC(=O)c1sc(Nc2ccc(Cl)cc2)nc1C", "growth": "-13.9% (active)"}, {"smiles": "Cc1cc(OI)c(C(C)C)cc1-c1cc(C(C)C)c(OI)cc1C", "growth": "108%"}, {"smiles": "O=C(C1CCCCC1)[C@@H]1[C@]2(C(=O)NC3CCCCC32)[C@@H]2CCCN2[C@@]12C(=O)NC1CCC(Cl)CC12", "note": "(stereo not given in full)", "growth": "-67% [100 µM] (active)"}, {"smiles": "c1ccc2cc(Cn3c[n+](Cc4ccc5ccccc5c4)c4ccccc43)ccc2c1", "growth": "-21% (active)"}, {"smiles": "COc1ccc(-c2[nH]nc(N)c2-c2cc(OC)c3c(c2)OCO3)cc1", "growth": "33.5%"}, {"smiles": "COc1ccc2c(c1)CC=C1[C@@H]2CC[C@]2(C)C(=O)/C(=N/O)C[C@@H]12", "growth": "63.2%"}, {"smiles": "O=C1NC(=O)C(=Cc2cc(-c3ccc(Cl)cc3)n(-c3ccccc3)n2)C(=O)N1", "growth": "87.3%"}, {"smiles": "Cc1ccc(-c2cc3c(SCC(=O)Nc4cc(C(F)(F)F)ccc4Cl)nccn3n2)cc1", "growth": "-19.3% (active)"}, {"smiles": "CCN=c1sc2c(n1NC(=O)c1cc3ccc1CCc1ccc(cc1)CC3)C(=O)c1ccccc1C2=O", "growth": "-33.7% (active)"}, {"smiles": "CCCCCCCCNC(=O)C(C)C", "growth": "85.4%"}, {"smiles": "CC1(C)NC2=C(C(Nc3cccnc3)N1)C(c1ccc([N+](=O)[O-])cc1)C(C(=O)c1ccc(N=[N+]=[N-])cc1)O2", "note": "(stereo not given)", "growth": "115%"}, {"smiles": "CNc1ccc(NC)c2c1C(=O)c1ccccc1C2=O", "growth": "-7.38% (active)"}, {"smiles": "C=CCS(C)(=O)=O", "growth": "95.9%"}, {"smiles": "Cc1cn(-c2cc(NC(=O)c3ccc(C)c(Nc4nccc(-c5cccnc5)n4)c3)cc(C(F)(F)F)c2)cn1", "growth": "37.2%"}, {"smiles": "CCCCCCC1(/C=N/NC(N)=O)NC(=O)NC1=O", "note": "(stereo not given)", "growth": "92.1%"}]}]}
